# KDM5B inh: blocks human KDM5B histone demethylase activity; Potency, µM (highest dose often 57.7 µM), actives largely listed as inhibitors; AID 1347165; Q9UGL1; 2.6% of 220,000 active; KDM5B demethylase, FDH-coupled NADH fluorescence (FDH is formaldehyde dehydrogenase); active = well fitted inhibition curve with a large enough effect; also: 0% is about no effect; nearly all actives have a fitted effect of over 70% in size
# Target sequence (Q9UGL1 whole entry, looked up): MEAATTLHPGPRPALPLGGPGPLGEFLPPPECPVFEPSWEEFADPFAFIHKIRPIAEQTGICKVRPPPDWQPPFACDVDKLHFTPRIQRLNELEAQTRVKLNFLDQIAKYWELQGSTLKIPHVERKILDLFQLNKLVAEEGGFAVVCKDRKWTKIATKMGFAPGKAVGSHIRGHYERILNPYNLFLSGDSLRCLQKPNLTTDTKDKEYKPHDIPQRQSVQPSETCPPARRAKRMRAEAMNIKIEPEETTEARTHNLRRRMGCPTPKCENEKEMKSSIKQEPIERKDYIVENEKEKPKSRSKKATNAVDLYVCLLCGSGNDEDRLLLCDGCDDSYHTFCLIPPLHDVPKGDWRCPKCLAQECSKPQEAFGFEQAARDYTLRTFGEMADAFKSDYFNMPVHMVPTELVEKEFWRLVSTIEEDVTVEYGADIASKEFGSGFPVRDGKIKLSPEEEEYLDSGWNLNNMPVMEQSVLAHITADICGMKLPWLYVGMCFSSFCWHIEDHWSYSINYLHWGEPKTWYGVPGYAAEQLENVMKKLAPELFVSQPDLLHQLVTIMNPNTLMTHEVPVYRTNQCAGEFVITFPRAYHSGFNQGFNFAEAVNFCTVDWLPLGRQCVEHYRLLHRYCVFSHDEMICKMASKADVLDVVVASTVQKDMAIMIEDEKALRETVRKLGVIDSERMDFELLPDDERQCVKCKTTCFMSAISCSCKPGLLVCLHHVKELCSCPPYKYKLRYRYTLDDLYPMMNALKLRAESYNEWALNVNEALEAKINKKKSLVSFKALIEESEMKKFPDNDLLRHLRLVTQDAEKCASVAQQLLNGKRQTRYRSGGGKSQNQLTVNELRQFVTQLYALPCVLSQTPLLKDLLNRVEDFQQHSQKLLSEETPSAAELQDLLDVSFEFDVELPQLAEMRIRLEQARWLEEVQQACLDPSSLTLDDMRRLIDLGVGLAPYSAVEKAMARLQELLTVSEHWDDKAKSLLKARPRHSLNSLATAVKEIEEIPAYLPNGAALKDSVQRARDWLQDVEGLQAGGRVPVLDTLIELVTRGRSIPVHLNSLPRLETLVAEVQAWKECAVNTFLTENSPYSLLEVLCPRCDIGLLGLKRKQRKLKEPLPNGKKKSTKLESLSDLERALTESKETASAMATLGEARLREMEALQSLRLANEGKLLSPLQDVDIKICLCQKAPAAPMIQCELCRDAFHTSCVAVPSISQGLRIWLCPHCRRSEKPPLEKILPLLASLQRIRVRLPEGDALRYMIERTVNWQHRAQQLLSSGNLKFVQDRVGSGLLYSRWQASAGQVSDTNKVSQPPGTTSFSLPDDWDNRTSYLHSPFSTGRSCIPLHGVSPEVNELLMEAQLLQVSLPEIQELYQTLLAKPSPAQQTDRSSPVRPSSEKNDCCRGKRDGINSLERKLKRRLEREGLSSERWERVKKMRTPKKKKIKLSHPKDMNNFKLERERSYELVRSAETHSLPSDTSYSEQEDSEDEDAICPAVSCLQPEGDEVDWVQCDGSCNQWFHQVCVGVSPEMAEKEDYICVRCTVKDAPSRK
#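 Measured: NADH fluorescence change, 30 min, RT. System: KDM5BΔAP 200 nM final, H3K4me3 peptide, α-KG, Fe(II), ascorbate, NAD⁺ plus FDH, pH 7.5 HEPES. Compounds: titrated, 10 min pre-incubation with enzyme.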
# Numbers without * were called inactive; i = inactive. Many of the other results were omitted from the sample, so hits are more common in it than they were. Potency is read from the fitted curve at half-maximal effect.
SMILES,KDM5B inh
COc1cccc(CNc2ncncc2-c2nc(-c3ccccc3)no2)c1,i
COc1ccccc1-c1nc(N2CCOCC2)cc2c1CN(c1ccccc1)C2=O,35µM*
CC(Nc1ccc(S(N)(=O)=O)cc1[N+](=O)[O-])c1ccco1 (centres undefined),i
Cc1cc2nc3n(c(=O)c2n1CC(=O)NCc1ccccc1F)CCCCC3,i
O=C(c1cn2ccsc2n1)N1CC[C@H](CO)[C@@H](O)C1,i
C[C@@H]1C(=O)O[C@H]2[C@H]1CC[C@@]1(C)Cc3sc(NS(=O)(=O)c4ccc(Cl)cc4)nc3[C@@H](C)[C@H]21,i
CCOc1ccc(C(C)=O)cc1COC(=O)C(C)NC(=O)c1ccccc1 (centres undefined),i
Cc1nc(C(=O)NC2CCCCC2)ccc1C#N,i
COCCOC1CCOC2(CCN(C(=O)COc3ccc(C)cc3)CC2)C1 (centres undefined),i
O=C(O)c1occc1-c1cccs1,i
NC(=O)CN1CCC(C(=O)NCCCn2ncc3ccccc32)CC1,i
CN1C(=O)c2cccn2CC1CNC(=O)c1cc(-c2ccccc2)n[nH]1 (centres undefined),i
Cc1nn(-c2ncccn2)c2c1C(c1ccccc1OCCc1ccccc1)CC(=O)N2 (centres undefined),i
CCc1nc2nccc(-c3ccc(OC)c(OC)c3)n2n1,20µM*
Cc1ccc2nc(-c3ccc(F)cc3)c(CN3CCCC(C(N)=O)C3)cc2c1 (centres undefined),i
O=C(COC(=O)c1cc([N+](=O)[O-])ccc1Cl)c1cc2ccccc2o1,i
COc1cc(C(=O)N2N=C(C)CC2(O)C(F)(F)F)ccc1OC(F)F (centres undefined),i
COc1ccc(-c2cc(N3CCCC(NC(=O)c4cccc(C)c4)C3)n[nH]2)cc1 (centres undefined),i
Cn1nc(C(=O)OCC(=O)NCC2CCCO2)c2ccccc2c1=O (centres undefined),i
Cc1ccccc1-c1nccc2c(=O)cc(N3CCOCC3)oc12,35µM*
Cc1ccc(Cl)cc1NC(=O)CCNC(=O)CCC(=O)c1cccs1,i
COc1cc(/C=C(\C#N)c2nc3ccccc3[nH]2)ccc1OC(C)C(=O)O (centres undefined),i
O=C(O)CCCC(=O)c1ccc2c(c1)OCCOCCOCCOCCO2,i
Cc1ccc(CNC(=O)CSc2nc3cc4c(cc3c(=O)n2Cc2ccco2)OCO4)cc1,i
O=C(N[C@H]1CO[C@H]2[C@@H]1OC[C@@H]2Nc1nccc(C2CCCC2)n1)c1ccccc1,i
SMILES,KDM5B inh
COCc1nc2nc(-c3ccccc3)c(-c3ccc(N4CCN(C)CC4)nc3)cc2n1C,35µM*
Cc1ccc(-c2cc3c(=O)n(CCNC(=O)c4nn(C)c5ccccc45)ccn3n2)cc1C,22µM*
O=C(N[C@H]1CCN2C(=O)c3ccc(Cl)cc3NC(=O)[C@H]12)c1cccc(F)c1,i
COc1cc(CC(=O)Nc2ccc(C)c(S(=O)(=O)N3CCCCCC3)c2)cc(OC)c1OC,i
N#Cc1cccc(CN2CCc3nc(C(=O)Nc4cccc(C(F)(F)F)c4)oc3CC2)c1,35µM*
CCC(CO)NC(=O)Nc1sc(C)c(C)c1C#N (centres undefined),i
CCn1c2c(c(=O)n1-c1ccccc1)CCN(C(=O)CCc1cccnc1)C2,i
Cc1ccc(CNC(=O)c2sccc2C)cn1,i
N#Cc1cccc(CN2Cc3[nH]cnc3C[C@H]2C(=O)NCc2ccco2)c1,32µM*
O=C(c1cccnc1)N1CCCC2(C1)C(=NC1CCCC1)NC(=O)N2c1cc(F)cc(F)c1 (centres undefined),i
Cc1ccc(Cl)cc1Nc1ncncc1-c1nc(-c2ccccc2)no1,25µM*
CCOC(=O)c1cc2cc(NC(=O)C3CC(=O)Nc4ccccc43)ccc2s1 (centres undefined),i
COc1ccc(C(=O)Nc2cccc(-c3nc4cc(Cl)ccc4o3)c2)c(OC)c1,i
Cc1noc2nc(-c3ccccc3F)cc(C(=O)NCc3ccc(N4CCOCC4)nc3)c12,i
CCc1ccc(NC(=O)C2CC(=O)N(c3n[nH]c4cccc(F)c34)C2)cc1 (centres undefined),35µM*
CCc1ccc(-c2cc(C(F)(F)F)on2)cc1S(=O)(=O)NCc1ccccc1,i
CC(=O)N1CCCC2(C1)CN(C)c1ccc(C(=O)NCC(C)C)cc12 (centres undefined),32µM*
COc1ccc(S(=O)(=O)N2CCC(c3nc4ccccc4[nH]3)CC2)cc1,i
COc1ccc(CNC(=O)N2CCc3c(nc(-c4ccc(OC)cc4)[nH]c3=O)C2)cc1,i
COc1cc(OC)c(OC)cc1/C=C/C(=O)c1ccc(OC(F)F)cc1,i
COC[C@@H]1CN(c2cnccn2)C[C@H]1C(=O)N1CCc2ccccc2C1,20µM*
Cc1cc(SCC(=O)Nc2ccc(F)c(F)c2F)nc2ccccc12,i
Cc1nc(CN2Cc3nc(-c4ccc(Cl)cc4)ccc3OCC2=O)cs1,i
O=C1COc2ccc(-c3cccc(O)c3)nc2CN1CCOc1ccccc1,i
O=C(Cn1ccn2nc(-c3ccc(F)cc3)c(CO)c2c1=O)Nc1ccccc1Cl,28µM*
SMILES,KDM5B inh
COc1ccc(C(=O)Nc2ccc3c(c2)CN(Cc2ccc(F)cc2)C(=O)C(C)O3)c(OC)c1 (centres undefined),32µM*
COc1cccc(CN2CCC3(CC2)CN(c2ccncn2)CC3CO)c1OC (centres undefined),i
CCCNC(=O)NC(=O)CN(C)Cc1ccccc1Br,i
NS(=O)(=O)c1ccc(N/N=C2/CC3CC=CC23)c([N+](=O)[O-])c1 (centres undefined),i
Cc1ccccc1CN1CC[C@@H]2OCC(=O)N(C(C)C)[C@H]2CC1,i
O=C(NCc1cccs1)c1nc(-c2ccc(F)cc2)c2ccccn12,28µM*
CC1(C(=O)NCc2cccnc2)CCCc2cnc(Nc3ccccc3)nc21 (centres undefined),i
NC(CCCc1ccccc1)c1ccccc1 (centres undefined),i
COc1ccc(NC(=O)NCCn2c(C(F)(F)F)nc3ccccc32)cc1OC,i
CN(C)CCC#CC(O)(c1ccccc1)C1CCCCC1 (centres undefined),i
COc1ccc(-c2nc(C3CC(=O)N(c4ccc(C)cc4)C3)no2)cn1 (centres undefined),i
CC1CCC(NC(=O)c2ccc3c(c2)N(Cc2ccccc2)C(=O)c2ccccc2S3=O)CC1 (centres undefined),i
O=C(COc1ccccc1)N1CCC2(CC1)CN(c1ncccn1)CC2CO (centres undefined),22µM*
COc1ccc(OC)c(C(=O)Oc2cc(Cl)ccc2Cl)c1,i
CC(C)CN1CC[C@H](c2nc3ncccc3[nH]2)C1,i
COC(=O)CNC(=O)C1CCCN(C(=O)c2cc3ccccc3[nH]2)C1 (centres undefined),i
O=C(Cc1cccc2ccccc12)Nc1cccc2ncccc12,i
Cc1nn(CCC(=O)NCc2cccnc2)c(=O)c2nn(-c3ccccc3)c(C)c12,i
CSc1ncc(C(=O)NCc2ccc(Cl)cc2)c(C(F)(F)F)n1,i
O=C1NCCN2CC3(CCN(C(=O)CC4CCCC4)CC3)CC12 (centres undefined),i
CN(C)C(=O)c1nc(-c2cccc(F)c2)c2cnccn12,35µM*
CC1CCCC(NC(=O)c2cc(Sc3cccc(Cl)c3)nc3ccccc23)C1C (centres undefined),i
COc1ccc(C(O)Cn2ccn3nc(-c4ccc(C(C)C)cc4)cc3c2=O)cc1 (centres undefined),i
O=C(/C=C/c1ccc(-c2cc(Cl)ccc2Cl)o1)c1ccc(Cl)cc1,i
Cn1cc(-c2ccc3c(n2)CN(Cc2ccc(F)cc2)C(=O)CO3)cn1,i
